DT40 TDP1 no CPT – qHTS for Inhibitors of human tyrosyl-DNA phosphodiesterase 1 (TDP1): qHTS in cells in absence of CPT; DT40 Tdp1-/- hTDP1 cells, no CPT, ATP luminescence, 48 h; Potency, µM (titrated, usually from 46.2 µM), for the others: top-dose activity change, negative = growth inhibition, usual class: inhibitors; actives 15% (n = 420,000); AID 686978, 2013; also: potency is read from the fitted curve at half-maximal effect; nearly all actives have a fitted effect of over 55% in size
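Compound effects on proliferation are scored in DT40 Tdp1-/-;hTDP1 cells in the absence of CPT. ATP levels (CellTiter-Glo luminescence) are recorded after a ≥48 hr, 37 °C incubation.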
HT1080 IDH1KD tx – toxicity to HT-1080 IDH1 knockdown cells (counter line); Potency, µM (series often up to 46.1 µM), for the others: at the highest dose activity, negative = toxicity, usual class: cytotoxic; HT-1080 IDH1 knockdown viability, ATP luminescence, 48 h; actives 2% (n = 360,000);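 also: potency is read from the fitted curve at half-maximal effect; 0% = DMSO wells and -100% = cell-free medium wells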
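Assay cells: HT-1080 with IDH1 knockdown, 750 per well, RPMI/5% FBS. Exposure: 48 h at 37 °C following 2 h pre-incubation. Read: CellTiter-Glo luminescence; fitted concentration-response, curve class assigned.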
IL1B secr inh – inflammasome signaling inhibition, IL-1 beta readout; actives 4.7% (n = 360,000); THP-1 LPS/ATP IL-1B secretion, AlphaLISA, 16 h; hits give low values; activity change, % at 57.5 µM; AID 743279; in the data active = activity change below about -50%; inconclusive = mostly about -30% to -49%
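Secreted IL-1B measured by AlphaLISA bead assay after 16 h compound exposure of THP-1 cells; compounds (final up to 57.5 uM) added 1 h before LPS (250 ng/mL) and ATP (1.25 mM) stimulation; lower signal means less secretion.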
DT40 TDP1 CPT – growth inhibition of DT40 Tdp1-/-;hTDP1 cells with camptothecin (screen for TDP1 inhibitors); Potency, µM (titrated, usually from 46.2 µM), for inactives: at the highest dose activity change, negative = growth inhibition, hits mostly inhibitors; actives 12% (n = 420,000); chicken DT40 Tdp1-/-;hTDP1 cells + 20 nM CPT, ATP luminescence, 48 h; also: potency is read from the fitted curve at half-maximal effect; nearly all actives have a fitted effect of over 55% in size
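Chicken DT40 Tdp1-/- cells stably complemented with human TDP1 were seeded at 400 cells/well in medium containing 20 nM camptothecin, exposed to pin-transferred compounds, and grown at 37 °C for at least 48 hr. Viability was read as ATP luminescence.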
HT1080-NT tox – kills 2HG-producing HT-1080-NT fibrosarcoma cells; actives 1.6% (n = 360,000); Potency, µM (highest dose often 46.1 µM), inactives show at the top dose activity, negative = less viability, most hits filed as cytotoxic; HT-1080-NT fibrosarcoma viability, CellTiter-Glo ATP luminescence, 48 h; AID 686970;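 also: NT is the 2HG producing partner of a matched IDH1 knockdown line; potency is read from the fitted curve at half-maximal effect; 0% = DMSO-treated cells and -100% = media-only wells without cells; nearly all actives have a fitted effect of over 55% in size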
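HT-1080-NT fibrosarcoma cells (2HG-overproducing), 750 cells/well in RPMI with 5% FBS, dosed after 2 h and incubated 48 h at 37C. CellTiter-Glo luminescence normalized to DMSO and no-cell wells; concentration-response curves fitted and classed.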
Active calls of the source: *; ? = inconclusive; · = no result shown; [ ] = another dose, or the depositor's remark. An excerpt weighted towards active compounds, which were near 19% of everything screened. Unless noted, calls follow the shape of the dose curve; as a rule, active = well fitted curve in the direction sought with a large enough effect; inconclusive = small, poorly fitted or top-dose-only effect, or another doubt; inactive = no such curve, though single readings can be large; an effect the other way counts as inactive or inconclusive. Unless noted, % is scaled to controls: 0 for no effect and ±100 for the full control effect.

SMILES	DT40 TDP1 no CPT	HT1080 IDH1KD tx	IL1B secr inh	DT40 TDP1 CPT	HT1080-NT tox
COc1ccc(NC(C)=[N+](C)CCNS(=O)(=O)c2ccc(Cl)cc2)cc1	-20.5%	?	?	?	?
COCCNC(=O)Cn1c(=O)n(CCCCCC(=O)NCc2ccccc2Cl)c(=O)c2sccc21	-28.1%	·	·	?	·
CSc1nc(N)nc2c1ncn2CC(=O)NCC(c1ccccc1)c1ccccc1	20.6µM*	-3.9%	24.7	14.6µM*	-1.7%
CC1(C)CC(=O)C(C=Nc2ccc(N)cc2)=C(O)C1	-2.2%	-3.6%	-25.1	-14.5%	-0.4%
Cc1csc(NC(=O)Cc2nn(C)c(=O)c3ccccc23)n1	8.2µM*	-11.2%	-8.4	10.3µM*	-8.2%
COCCCNCCOCCOc1ccc(Cl)cc1C(C)(C)C	10.3µM*	?	-13.7	16.4µM*	-27.6%
C/C(CC(=O)Nc1ccc(N(C)C)cc1)=N\NC(=O)c1ccccc1O	-1.7%	?	28.4	-17.3%	20.6µM*
O=S(=O)(c1cccc(Cl)c1)n1c(/C=C/c2ccccc2Cl)nc2ccccc21	13µM*	·	·	18.4µM*	·
COc1ccc(C(=O)N2CCc3c([nH]c4ccccc34)C2C(F)(F)F)cc1 (stereo unspecified)	?	8.8%	-8.1	?	-1.9%
COc1ccnc(Oc2ccc(F)cc2)c1C(=O)N/C=N/OCc1ccc(Cl)cc1Cl	?	0.0%	-12.9	-8.3%	-4.7%
CN(C)N(Cc1ccccc1)C(=O)C(O)(c1ccccc1)c1ccccc1	25.9µM*	-0.2%	-5.9	?	0.0%
Cc1ccc(CNC(=O)C2CCC(=O)N(Cc3cccc(F)c3)C2)s1 (stereo unspecified)	-7.6%	2.2%	20.1	1.9%	2.9%
CCOCCCNC(=O)C(c1ccc(C)cc1)N(Cc1ccc2c(c1)OCO2)C(=O)c1ccccc1O (stereo unspecified)	16.4µM*	·	·	23.1µM*	·
O=C(N/N=C\c1ccc(CN(Cc2ccc(Cl)cc2)S(=O)(=O)c2ccccc2)o1)C(=O)Nc1ccc(F)cc1	14.6µM*	2.9%	?	?	-0.2%
CS(=O)(=O)c1ccccc1C(=O)Nc1ccc(-c2nc3ccccc3o2)cc1	23.1µM*	-1.6%	31.4	?	1.1%
CN1CCCN(C(=O)[C@@H]2C[C@@H](Sc3nc4ccccc4[nH]3)CN2Cc2ccc(-c3ccccc3)cc2)CC1	?	·	·	9.6%[9.04 µM]	·
COc1ccc(CNC(=O)Cn2c(=O)nc(-c3ccccc3)c3ccccc32)cc1OC	16.4µM*	·	·	?	·
COc1ccc2c(c1)c1c(c(=O)n(-c3cccc(C)c3)c(=O)n1CC(=O)NCC1CCCO1)n2C (stereo unspecified)	-16.8%	·	·	?	·
CCN(c1ccc(OC)cc1)S(=O)(=O)N1CCCC(C(=O)NCc2cccc(C)c2)C1 (stereo unspecified)	?	-6.9%	-0.3	?	-3.4%
CCc1ccc(-c2nc(CN3CCC(C(=O)NCc4ccc(F)cc4)CC3)c(C)o2)cc1	?	2.7%	-19.2	?	-8.4%
Cc1ccc(S(=O)(=O)N2CCCCC2)cc1C(=O)NCc1ccc(S(N)(=O)=O)cc1	-3.1%	0.6%	7.8	-11.7%	-2.6%
CN1CCC[C@@H]1CCNC(=O)c1c(-c2ccc3c(c2)OCO3)noc1-c1ccsc1	-14.2%	-0.9%	-76.4*	-14.6%	-3.3%
CSCCC1NC(=O)N(CC(=O)Nc2c(Cl)cc(Cl)cc2Cl)C1=O (stereo unspecified)	?	?	-5.3	16.4µM*	-2.5%
Cc1cccc(-c2ccc3c(c2)C2CC3CCN2C(=O)OCc2ccccc2)c1 (stereo unspecified)	?	6.4%	3.0	?	11.6%
O=C(NCCc1ccccc1)Nc1cccc(Cl)c1	?	-16.4%	-16.0	16.4µM*	-12.7%
O=C(O)CC(NC(=O)COc1ccccc1)c1cccc([N+](=O)[O-])c1 (stereo unspecified)	4.1%	7.8%	11.7	-22.2%	5.1%
